The term Inhibition denotes the drop in the measured response relative to a control, in per cent.

36 molecules from ChEMBL document CHEMBL4513135, “CO-ADD screening of IQOG CSIS (Spain) compounds” can be followed below.

The test system of one assay is Staphylococcus aureus. The settings on record: Concentration 32 ug.mL-1; ASSAY_TEST Inhibition of Bacterial Growth; detection method Absorption (OD600); MEDIA CAMHB; plate type 384well; NBS; CORNING #3640; time 18 hr.
The subject of the next assay is Escherichia coli. The settings on record: Concentration 32 ug.mL-1; ASSAY_TEST Inhibition of Bacterial Growth; detection method Absorption (OD600); MEDIA CAMHB; plate type 384well; NBS; CORNING #3640; time 18 hr.

Potency and affinity values are given separately.

For the molecule `Cn1ccnc1C1C2=C(CC(C)(C)CC2=O)Oc2nc3c(c(N)c21)CCCC3` (configuration not stated), the Inhibition is 8.97% in the assay with Staphylococcus aureus and -15.11% with Escherichia coli.

As to `O=C(N/N=C/Cc1ccccc1)c1cc2ccccc2[nH]1`, the Inhibition in the assay on Staphylococcus aureus stood at 10.17%; in the assay with Escherichia coli, 9.88%.

Turning to `COc1nc2nc3c(c(N)c2cc1C#N)CCCC3`, the Inhibition is listed as 30.12% with Staphylococcus aureus and -3.63% in the assay on Escherichia coli.

As to `COc1nc(Cl)c(C#N)c(-c2ccccc2)c1C#N`, the Inhibition in the assay on Staphylococcus aureus is reported as 35.41%; in the assay with Escherichia coli it was -14.05%.

Regarding `C=C1CN(C)c2c(C#N)c(-c3ccccc3)c(C#N)c(=O)n21`, the Inhibition in the assay on Staphylococcus aureus is listed as 8.64%; in the assay with Escherichia coli it was -1.97%.

Regarding `CCOc1nc2nc(CCc3ccccc3)ccc2c(-c2ccccc2)c1C#N`, the Inhibition in the assay with Staphylococcus aureus is on record as 14.64%; in the assay on Escherichia coli, -39.9%.

`C/C(=N\NC(=O)c1cc2ccccc2n1Cc1ccccc1)C1CC1`: the results for the Inhibition in the assay on Staphylococcus aureus and in the assay with Escherichia coli were 7.87% and 7.24%, respectively.

In the case of `C#CCN(C)Cc1cc2cc(OC)ccc2n1C`, the Inhibition in the assay with Staphylococcus aureus was 33.86%; with Escherichia coli, -8.2%.

Take `O=C(NNC(Cc1ccccc1)Cc1ccccc1)c1cc2ccccc2[nH]1`: the Inhibition in the assay with Staphylococcus aureus is listed as -3.72%; in the assay with Escherichia coli, -3.49%.

Consider `Cc1nn(-c2ccccc2)c2nc(C)n3nc(-c4ccccc4)nc3c12`, for which the Inhibition amounted to 16.28% in the assay with Staphylococcus aureus and 8.31% in the assay on Escherichia coli.

For the molecule `COC(=O)C(=Cc1ccc(OC)cc1)NC(C)=O`, the Inhibition with Staphylococcus aureus worked out at 16.29%; with Escherichia coli it was 8.29%.

Take `CCOC(=O)c1c(C)nc(/N=N/c2nc(C)c(C(=O)OCC)c(-c3ccccc3)c2C#N)c(C#N)c1-c1ccccc1`: the Inhibition came out at 11.27% in the assay with Staphylococcus aureus and 6.76% in the assay on Escherichia coli.

For the molecule `N#Cc1c(Cl)nc(N2CCCCC2)c(C#N)c1-c1ccccc1`, the results for the Inhibition in the assay on Staphylococcus aureus and in the assay with Escherichia coli were -12.16% and 17.72%, respectively.

Consider `N#CC1=C(Cl)Oc2c(ccc3ccccc23)C1c1cccc([N+](=O)[O-])c1` (configuration not stated), for which the Inhibition in the assay on Staphylococcus aureus is 9.83%; with Escherichia coli it was -16.88%.

As for `COc1ccc(C2C(C#N)=C(N)Oc3[nH]nc(C)c32)cc1` (configuration not stated), the Inhibition with Staphylococcus aureus is recorded as 4.82%; in the assay on Escherichia coli, 6.91%.

With `CNN=C1N=C(SCc2ccccc2)SC1=O`, the Inhibition in the assay with Staphylococcus aureus was found to be 8.05%; with Escherichia coli, 4.4%.

As to `COc1ccccc1-c1c(C#N)c(=O)oc2c1ccc1ccccc12`, the Inhibition came to 27.34% in the assay on Staphylococcus aureus and 19.18% with Escherichia coli.

Take `CCOC(=O)C1=C(C)OC(N)=C(C#N)C1c1ccco1` (configuration not stated): the Inhibition in the assay with Staphylococcus aureus is reported as 7.79%; in the assay with Escherichia coli, -14.37%.

`CCOc1nc(N)c(C#N)cc1C#N.Cl`: the Inhibition was -3.52% in the assay with Staphylococcus aureus and -30.21% in the assay with Escherichia coli.

Consider `CNC(=O)c1cc2cc(OCc3ccccc3)ccc2n1C`, for which the figures for the Inhibition in the assay on Staphylococcus aureus and with Escherichia coli were 23.23% and -13.67%, respectively.

As for `CNCc1cc2ccccc2n1C.Cl`, the Inhibition with Staphylococcus aureus is recorded as 7.33%; in the assay with Escherichia coli, 3.85%.

As to `CC#CCN(Cc1ccccc1)c1nc(N)c(C#N)cc1C#N`, the Inhibition in the assay with Staphylococcus aureus is on record as 14.89%; in the assay with Escherichia coli it was -4.77%.

As to `N#Cc1cc(C#N)c(NCCO)nc1N`, the Inhibition with Staphylococcus aureus is reported as 40.77%; with Escherichia coli, -7.55%.

Regarding `CNCc1cc2cc(OCc3ccccc3)ccc2n1C.Cl`, the figures for the Inhibition in the assay on Staphylococcus aureus and in the assay on Escherichia coli were 43.08% and 3.38%, respectively.

With `CCOC(=O)C1=C(C)NC(N)=C(C#N)C1c1ccc([N+](=O)[O-])cc1` (configuration not stated), the Inhibition in the assay with Staphylococcus aureus is given as 22.51%; with Escherichia coli, -7.02%.

Take `CCCC(C)NNC(=O)c1cc2ccccc2[nH]1` (configuration not stated): the Inhibition in the assay with Staphylococcus aureus turned out to be 2.06%; with Escherichia coli, 3.83%.

As to `N#Cc1cc(C#N)c(Cl)nc1N`, the Inhibition in the assay on Staphylococcus aureus is given as 11.29%; in the assay with Escherichia coli, 7.53%.

Consider `Nc1c2c(nc3c1C(c1ccc([N+](=O)[O-])cc1)c1c(ccc4ccccc14)O3)CCCC2` (configuration not stated), for which the Inhibition in the assay with Staphylococcus aureus worked out at 18.24%; in the assay on Escherichia coli it was 7.89%.

For the molecule `COc1ccc2c(c1)cc(CN(C)C)n2C`, the results for the Inhibition in the assay with Staphylococcus aureus and with Escherichia coli were -0.93% and -1.4%, respectively.

On to `C#CCN(C)Cc1cc2cc(OCCCC3CCN(Cc4ccc(C#N)cc4)CC3)ccc2n1C`, for which the Inhibition was 8.98% with Staphylococcus aureus and -18.18% in the assay with Escherichia coli.

In the case of `Nc1c2c(nc3c1CC(c1c(Cl)cccc1Cl)C(=O)N3)CCCC2` (configuration not stated), the Inhibition amounted to 22.21% in the assay with Staphylococcus aureus and 31.42% in the assay on Escherichia coli.

With `N#CC1(Br)C(=NBr)Oc2ccc3ccccc3c2C1c1cccc([N+](=O)[O-])c1` (configuration not stated), the Inhibition in the assay with Staphylococcus aureus is listed as 29.27%; in the assay on Escherichia coli, -20.79%.

As to `CCOC(=O)c1c(C)[nH]c(=O)c(C#N)c1-c1ccccc1`, the Inhibition with Staphylococcus aureus was 37.77%; in the assay on Escherichia coli, -18.87%.

For the molecule `CCCC(=O)NCc1c(-c2ccc(Cl)cc2)nc2ccccn12`, the values for the Inhibition in the assay with Staphylococcus aureus and in the assay with Escherichia coli were 11.89% and 8.99%, respectively.

On to `COc1cccc(C2c3ccc4ccccc4c3OC(=NBr)C2(Br)C#N)c1` (configuration not stated), for which the results for the Inhibition with Staphylococcus aureus and in the assay on Escherichia coli were 27.48% and -7.21%, respectively.

In the case of `CC#CCN.Cl`, the Inhibition in the assay with Staphylococcus aureus turned out to be 31.78%; with Escherichia coli it was 20.2%.
